Source: PubChem BioAssay AID1986 (Sanford-Burnham Center for Chemical Genomics, 2009)
Where “and” joins values, the source holds several entries; their conditions need not be identical. Equal values may be shown once. The whole screen tested about 290,000 compounds, of which about 890 (0.31%) were called active. Rule as the data show it: active = inhibition mostly above about 52% (no sharp cut-off); inactive = mostly below about 76%. For the sample, actives were picked, then their nearest neighbours and some compounds at random.

Assay: cell-free HIV fusion peptide-binding blockers – biochemical, uHTS, fluorescence dequenching, primary screen (AID 1986)
Details: 30 min, stronger effect = higher value
[1] = measured here: repeat confirmation average inhibition, at 18.6 µM

| Compound | inhibition (at 20 µM) | inhibition [1] [%] |
| --- | --- | --- |
| CCOC(=O)C1C(=O)N(C)C2(C)CC1c1ccccc1O2 (stereo not drawn) | 1.4% (inactive) | – |
| O=C1NC(=O)N(c2ccccc2F)C(=O)/C1=C/c1ccc(Sc2nc3ccccc3[nH]2)o1 | 39% (inactive) | – |
| CCOC(=O)C1CCN(C(C)C(=O)c2c(C)[nH]c3cc(C)ccc23)CC1 (stereo not drawn) | 8.4% (inactive) | – |
| COC(=O)N(C)c1ccc(C(O)(C(=O)OC)C(F)(F)F)cc1 (stereo not drawn) | 0% (inactive) | – |
| CCC(=O)c1cn(Cc2ccccc2)c2ccccc12 | -1.1% (inactive) | – |
| Cc1cc(NC(=O)C(Cl)(Cl)Cl)no1 | 1% (inactive) | – |
| CCOc1ccc(N2C(=O)NC(=O)/C(=C\c3ccc(N4CCCCC4)o3)C2=O)cc1 | 152% (inactive) | – |
| COc1cc(OC)c(C=O)c(OC(=O)N(C)C)c1 | 0.7% (inactive) | – |
| CN1C(=O)/C(=C/c2ccc(N3CCCCCC3)o2)C(=O)NC1=S | 103% (active) | 52.7 |
| O=C1NC(=O)N(c2ccc3c(c2)OCO3)C(=O)/C1=C\c1ccc(N2CCCCC2)o1 | 112% (active) | 70.4 |
| O=C1NC(=O)C(=Cc2ccc(N3CCOCC3)o2)C(=O)N1 | 127% (inactive) | – |
| C[C@]12CCC3C(CCC4=C/C(=N/OCC(=O)NC(CCC(=O)O)C(=O)O)CC[C@@]43C)C1CCC2O (stereo partly drawn) | 3.9% (inactive) | – |
| O=C(O)c1cccc2c1NC(C(=O)O)C1CC(Sc3ccccc3[N+](=O)[O-])C(Cl)C21 (stereo not drawn) | 63.2% (active) | – |
| Cc1ccccc1N1C(=O)NC(=O)/C(=C\c2cc(Br)c(N3CCOCC3)o2)C1=O | 147% (inactive) | – |
| FC(F)(F)c1ccccc1NC1=NCCCS1 | -1% (inactive) | – |
| O=C1NC(=S)N(c2ccccc2)C(=O)/C1=C/c1ccco1 | 29.6% (inactive) | – |
| O=c1[nH]c(=O)n(CC2CCCO2)c(O)c1/C=C1\C=Nc2ccccc21 (stereo not drawn) | 5.1% (inactive) and 14.6% (inactive) | – |
| O=C(O)c1ccc(N=Cc2c(O)[nH]c(=O)[nH]c2=O)cc1 | 15.8% (inactive) | – |
| O=C(COc1ccccc1)c1cn(Cc2ccccc2)c2ccccc12 | 80.8% (active) | – |
| Cc1cc(C)cc(N2C(=O)/C(=C\c3ccc(N4CCN(C)CC4)o3)C(=O)NC2=S)c1 | 149% (inactive) | – |
| CCN(CC)c1ccc(/C=N/c2sc3c(c2C#N)C2CCN3CC2)c(O)c1 | 120% (active) | 193 |
| C=CCn1c(O)c(/C=C2\C=Nc3ccccc32)c(=O)[nH]c1=O | 12.9% (inactive) | – |
| Cc1nc2ccc(Cl)cc2c(=O)n1-c1ccc([N+](=O)[O-])cc1 | -1.1% (inactive) | – |

| Compound | inhibition (at 20 µM) | inhibition [1] [%] |
| --- | --- | --- |
| Cc1cccc(N2C(=O)/C(=C/c3ccc(N4CCN(C)CC4)o3)C(=O)NC2=S)c1C | 13.2% (inactive) | – |
| Cc1ccccc1N1C(=O)/C(=C/c2ccco2)C(=O)NC1=S | 76.1% (active) | – |
| CCN1C(=O)C(=Cc2ccc(N3CCOCC3)o2)C(=O)N(CC)C1=S | 136% (inactive) | – |
| O=C1NC(=O)N(c2ccc3c(c2)OCO3)C(=O)/C1=C/c1ccc(N2CCCCC2)o1 | 0.8% (inactive) | – |
| O=C(C1c2ccccc2C(=O)N2CCc3ccccc3C12)N1CCC2(CC1)OCCO2 (stereo not drawn) | -2.3% (inactive) | – |
| CN1CCN(c2ccccc2N)CC1 | 1.6% (inactive) | – |
| CC1=C(C(=O)O)N2C(=O)C(NC(=O)Cc3ccccc3)C2SC1 (stereo not drawn) | 3.3% (inactive) | – |
| O=C1NC(=O)N(c2cccc(Cl)c2)C(=O)/C1=C\c1ccc(Sc2nc3ccccc3[nH]2)o1 | 78.9% (active) | – |
| COc1cc(C(=S)N2CCOCC2)cc(OC)c1OC(=O)Cc1ccccc1 | -1.3% (inactive) | – |
| Cc1cc(N2CCCCC2)ccc1C=C1C(=O)N(C)C(=S)N(C)C1=O | 17.8% (inactive) | – |
| O=c1[nH]c(=O)n(Cc2ccccc2)c(O)c1/C=C1\C=Nc2ccccc21 | 102% (active) | 66.2 |
| O=c1[nH]c(=O)n(-c2ccccc2F)c(O)c1/C=C1\C=Nc2ccccc21 | 20.7% (inactive) | – |
| CN1C(=O)/C(=C\c2ccc(N3CCCCCC3)cc2)C(=O)NC1=S | 1.7% (inactive) | – |
| CN1C(=O)C(=Cc2ccc(N3CCCCC3)o2)C(=O)N(C)C1=S | 103% (active) | 52.4 |
| N#Cc1c(/N=C/c2ccc(O)cc2O)sc2c1C1CCN2CC1 | 3% (inactive) | – |
| O=C1NC(=O)N(c2ccc3c(c2)OCO3)C(=O)/C1=C\c1ccc(-c2ccccc2C(=O)O)o1 | 22.4% (inactive) | – |
| CN1C(=O)C(=Cc2ccc(N3CCOCC3)o2)C(=O)N(C)C1=O | 69.4% (active) | 81.3 |
| CC/C(=N\NC(=O)c1ccccc1O)c1c(O)n(C2CCCCC2)c(=O)[nH]c1=O | 51.3% (inactive) | 46.2 |
| CCC1CCCCN1P(=O)(c1ccc(C)o1)C(C)(C)C (stereo not drawn) | 5.9% (inactive) | – |
| CCn1nc(-c2ccccc2)nc2c(=O)n(C)c(=O)nc1-2 | 80.2% (active) | 60.9 |
| CNc1ccc2nc3ccccc3[n+](C)c2c1 | 20.9% (inactive) | – |
| Clc1cccc(N2CCNCC2)n1 | 0.9% (inactive) | – |
| O=P(/C(=N/O)N1CCOCC1)(N1CCOCC1)N1CCOCC1 | 2.4% (inactive) | – |

| Compound | inhibition (at 20 µM) | inhibition [1] [%] |
| --- | --- | --- |
| NC(=O)c1cn(C2CCCCC2)c2ccccc2c1=O | -1.7% (inactive) | – |
| CC(C)(C)C(=O)c1cn(Cc2ccccc2)c2ccccc12 | -0.8% (inactive) | – |
| CC(=O)c1c(C)n(Cc2ccccc2Cl)c2ccc(O)cc12 | -2.4% (inactive) | – |
| CC(=O)c1ccc2c(c1)C1C(Cl)C(Sc3ccccc3[N+](=O)[O-])CC1C(C(=O)O)N2 (stereo not drawn) | 54.5% (inactive) | 1.3 |
| O=C1NC(=O)N(c2ccc(Cl)cc2)C(=O)/C1=C\c1ccc(Sc2nc3ccccc3[nH]2)o1 | 60.1% (inactive) | 26 |
| Cc1ccccc1N1C(=O)NC(=O)/C(=C/c2ccc(N3CCOCC3)o2)C1=O | 124% (active) | 80.2 |
| CC(=NCC1CCCO1)c1c(O)n(C)c(=O)n(C)c1=O (stereo not drawn) | -2.1% (inactive) | – |
| CN1C(=O)C(=Cc2ccc(Sc3ccccc3)o2)C(=O)N(C)C1=O | 15.9% (inactive) | – |
| CC1Oc2cc3c(-c4c(O)cc(O)c5c(O)c6c(cc45)OC(C)C(C)C6=O)c(O)cc(O)c3c(O)c2C(=O)C1C (stereo not drawn) | 54.2% (active) | – |
| CN1C(=O)/C(=C\c2ccc(N3CCCCC3)o2)C(=O)NC1=S | 151% (inactive) | – |
| CCOC(=O)C1(c2ccccc2)CCN(CCC(=O)Nc2ccccc2OC)CC1 | 1.8% (inactive) | – |
| Fc1ccc(Cn2nnnc2C(c2ccc(F)cc2)N2CC=C(c3ccc(F)cc3)CC2)cc1 (stereo not drawn) | -1.1% (inactive) | – |
| Cc1ccc(-n2c(O)c(C=NC3CCCC3)c(=O)[nH]c2=O)c(C)c1 | 2.6% (inactive) | – |
| COc1ccc(C(=O)CC2(CC(=O)c3ccc(OC)cc3)C(=O)N(C)C(=O)N(C)C2=O)cc1 | 3.7% (inactive) | – |
| CCn1nc(/C=C/c2ccccc2)nc2c(=O)n(C)c(=O)nc1-2 | 1.1% (inactive) | – |
| CCOc1cccc(N2C(=O)/C(=C/c3ccco3)C(=O)NC2=S)c1 | 15.4% (inactive) | – |
| CCN(CC)c1ccc(/C=C2\C(=O)NC(=S)N(C)C2=O)o1 | 149% (inactive) | – |
| CN1CCC(C)(O)C2CCCCC21 (stereo not drawn) | -1.3% (inactive) | – |
| CCCCn1c(O)c(/C=C2\C=Nc3ccccc32)c(=O)[nH]c1=O | 78.2% (active) | – |
| CC1CC2(O)c3no[n+]([O-])c3CCC2N1O (stereo not drawn) | 1.4% (inactive) | – |
| CCOC(=O)c1cc(CC)sc1/N=C/C1C(=O)NC(=S)NC1=O | 30.8% (inactive) | – |
| CCCC[N+]12CCC(CC1)C(=C(c1ccccc1)c1ccccc1)C2 | 1.1% (inactive) | – |
| CCn1nc(-c2cccs2)nc2c(=O)n(C)c(=O)nc1-2 | 1.6% (inactive) | – |

| Compound | inhibition (at 20 µM) | inhibition [1] [%] |
| --- | --- | --- |
| O=C1NC(=O)N(c2ccc3c(c2)OCO3)C(=O)/C1=C/c1ccc(N2CCCC2)o1 | 111% (active) | 89.9 |
| COc1ccc(CCNCc2cccn2C)cc1 | -1.8% (inactive) | – |
| CCOP(=O)(OCC)C(NC(=O)C(C)C)C(Cl)(Cl)Cl (stereo not drawn) | 0.1% (inactive) | – |
| CC(=O)c1ccccc1NC(=O)C1C2CCC(O2)C1C(=O)O (stereo not drawn) | 0% (inactive) | – |
| Cc1cccc(OCC(=O)N2CCN(Cc3ccc([N+](=O)[O-])cc3)CC2)c1 | -1.3% (inactive) | – |
| O=C1Nc2ccc(Br)cc2C(c2ccc(Cl)cc2)=NC1O (stereo not drawn) | -1.3% (inactive) | – |
| CC(C)Cc1nnc(NC(=O)CCC(=O)N2CCC3(CC2)OCCO3)s1 | -0.2% (inactive) | – |
| CCc1cc(=O)oc2c(C)c(OCC(=O)N3C[C@H]4C[C@@H](C3)c3cccc(=O)n3C4)ccc12 | 1.3% (inactive) | – |
| CCC(=O)N1CC(=O)Nc2ccc(Cl)cc2C1c1ccc(F)cc1 (stereo not drawn) | -1.6% (inactive) | – |
| CCOP(=O)(OCC)/C(C#N)=C/c1ccoc1 | 13.5% (inactive) | – |
| CCCCCC(=O)N[C@@H](c1ccccc1)[C@@H](O)C(=O)O[C@H]1C[C@@]2(O)[C@@H](OC(=O)c3ccccc3)C3[C@](C)(C(=O)[C@H](O)C(=C1C)C2(C)C)[C@@H](OC1OCC(O)C(O)C1O)C[C@H]1OC[C@@]31OC(C)=O (stereo partly drawn) | 0% (inactive) | – |
| CN1C(=O)C(=Cc2ccc(N3CCOCC3)o2)C(=O)N(C)C1=S | 144% (inactive) | – |
| CCOc1ccc(-n2c(O)c(/C=C3\C=Nc4ccccc43)c(=O)[nH]c2=O)cc1 | 166% (inactive) | – |
| O=C1NC(=O)N(c2ccc3c(c2)OCO3)C(=O)/C1=C/c1cccs1 | 12.1% (inactive) | – |
| CN1CCN(c2ccc(Cl)cc2N)CC1 | 0.1% (inactive) | – |
| CN1C(=O)C(=Cc2ccc(N3CCCCCC3)o2)C(=O)N(C)C1=S | 149% (inactive) | – |
| NCCCC(=O)OC1N=C(c2ccccc2Cl)c2cc(Br)ccc2NC1=O (stereo not drawn) | -0.8% (inactive) | – |
| CCN(CC)c1ccc(C=C2C(=O)N(C)C(=S)N(C)C2=O)o1 | 91% (active) | 50.9 |
| Cc1ccc2c(c1Cl)NC(C(=O)O)C1CC(Sc3ccccc3[N+](=O)[O-])C(Cl)C21 (stereo not drawn) | 63% (inactive) | 28 |
| CN1CCN(c2ccc(/C=C3\C(=O)NC(=S)N(c4cccc(Br)c4)C3=O)o2)CC1 | 53.7% (active) | – |
